Composite z-score and z-score data for 6 compounds are collected here from PubChem BioAssay.

Activity calls are given as the source filed them.

The test system of assay [1] is Plasmodium falciparum Sir2 (PF13_0152, Sir2A). As to the kind of experiment: Plasmodium falciparum Sir2A binding compounds – biochemical, small-molecule microarray, 635 nm fluorescence, primary screen (AID 1098).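 Further: score merges spot fluorescence intensity with its signal-to-noise ratio.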 Particulars: fluorescence 635 nm, higher = more signal.
Assay [2] can be described thus: probe aDKK1 binding to arrayed compounds – biochemical, biotinylated probe, 635/667 nm fluorescence, primary screen (AID 1099).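 Further: score merges 667nm spot fluorescence with signal to noise across triplicate slides.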 Particulars: small-molecule microarray, higher = more signal.
Assay [3] is described as follows: probe aCHRDL2 binding to arrayed compounds – biochemical, biotinylated probe, 635/667 nm fluorescence, primary screen (AID 1100). Conditions: small-molecule microarray, higher = more signal.
Assay [4] in a line: change in splice reporter luminescence, either direction, cell-based, HEK293, spliceosome inhibition project, primary screen (AID 1101).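 Further: HEK293 cells carrying a splicing-competent luciferase reporter gene; test concentration not given here.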 Conditions: HEK293 splicing luciferase reporter, 24 h, higher = more signal, called active from +8 up or from −8 down. (Reporter assays use an easily measured gene product as a stand-in for the process of interest.)
For assay [5], the target named is Fibroblast growth factor 10 (Homo sapiens) (UniProt O15520). As to the kind of experiment: compounds binding fibroblast growth factor 10 – biochemical, small-molecule microarray, 635 nm fluorescence, primary screen (AID 1102). Conditions: FGF10 binding, fluorescence 635 nm, higher = more signal.
Fibroblast growth factor 10 (Homo sapiens), sequence (O15520 whole entry, looked up): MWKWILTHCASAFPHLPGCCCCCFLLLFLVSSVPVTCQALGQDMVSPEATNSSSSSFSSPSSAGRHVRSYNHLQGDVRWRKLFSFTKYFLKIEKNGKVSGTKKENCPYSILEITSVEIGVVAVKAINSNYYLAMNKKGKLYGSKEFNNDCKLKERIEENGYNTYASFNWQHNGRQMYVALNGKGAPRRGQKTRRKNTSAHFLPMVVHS
For assay [6], the system named is glycogen synthase kinase-3 (GSK3A per assay name; protocol says GSK3B). As to the kind of experiment: compounds binding glycogen synthase kinase-3 – biochemical, small-molecule microarray, 635 nm fluorescence, GSK3A, primary screen (AID 1103). Further: the record names both GSK3A and GSK3B. Conditions: fluorescence 635 nm, higher = more signal.
The target of assay [7] is Epidermal growth factor receptor (Homo sapiens) (UniProt P00533). As to the kind of experiment: compounds binding epidermal growth factor receptor – biochemical, small-molecule microarray, 635 nm fluorescence, primary screen (AID 1104).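 Further: score merges 667 nm emission intensity with spot signal to noise over triplicate slides.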 Particulars: EGFR binding, higher = more signal.
Epidermal growth factor receptor (Homo sapiens), sequence (P00533 whole entry, looked up): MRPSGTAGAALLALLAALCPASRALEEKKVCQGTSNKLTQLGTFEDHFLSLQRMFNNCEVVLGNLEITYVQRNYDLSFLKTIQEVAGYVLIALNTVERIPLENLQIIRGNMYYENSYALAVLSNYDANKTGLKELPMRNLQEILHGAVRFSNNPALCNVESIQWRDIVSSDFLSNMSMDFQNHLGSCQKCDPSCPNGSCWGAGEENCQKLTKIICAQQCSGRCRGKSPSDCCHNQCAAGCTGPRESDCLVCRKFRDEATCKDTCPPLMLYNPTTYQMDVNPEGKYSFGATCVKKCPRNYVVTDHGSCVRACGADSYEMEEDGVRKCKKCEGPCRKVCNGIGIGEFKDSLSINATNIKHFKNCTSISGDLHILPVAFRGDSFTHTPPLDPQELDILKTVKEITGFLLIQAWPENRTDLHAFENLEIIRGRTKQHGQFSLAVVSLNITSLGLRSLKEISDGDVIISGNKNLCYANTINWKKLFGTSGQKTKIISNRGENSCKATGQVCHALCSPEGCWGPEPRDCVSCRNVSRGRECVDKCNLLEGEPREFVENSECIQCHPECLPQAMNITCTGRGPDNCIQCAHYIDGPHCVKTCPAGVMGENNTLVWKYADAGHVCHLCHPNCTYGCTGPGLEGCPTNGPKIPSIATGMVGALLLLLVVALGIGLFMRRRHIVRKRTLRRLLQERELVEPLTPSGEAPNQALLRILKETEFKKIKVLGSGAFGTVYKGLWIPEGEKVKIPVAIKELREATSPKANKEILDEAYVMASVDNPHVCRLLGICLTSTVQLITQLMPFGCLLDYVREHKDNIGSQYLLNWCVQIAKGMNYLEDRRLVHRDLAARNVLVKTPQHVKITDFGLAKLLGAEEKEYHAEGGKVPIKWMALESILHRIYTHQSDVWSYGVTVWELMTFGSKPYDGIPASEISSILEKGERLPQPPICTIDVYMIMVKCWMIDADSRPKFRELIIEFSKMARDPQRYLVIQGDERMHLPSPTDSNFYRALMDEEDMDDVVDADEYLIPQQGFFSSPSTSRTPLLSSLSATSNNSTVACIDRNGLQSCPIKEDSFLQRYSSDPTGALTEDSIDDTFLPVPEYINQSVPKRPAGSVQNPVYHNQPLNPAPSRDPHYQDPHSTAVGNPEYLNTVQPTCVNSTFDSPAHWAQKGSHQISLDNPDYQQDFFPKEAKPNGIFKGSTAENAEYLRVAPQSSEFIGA
In assay [8] the target is Follistatin-related protein 3 (Homo sapiens) (UniProt O95633). As to the kind of experiment: compounds binding follistatin-related protein 3 – biochemical, small-molecule microarray, 635 nm fluorescence, primary screen (AID 1105).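 Further: score merges emission near 667 nm and signal to noise per printed spot across three slides.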 Conditions: FSTL3 binding, higher = more signal.
Follistatin-related protein 3 (Homo sapiens), sequence (O95633 whole entry, looked up): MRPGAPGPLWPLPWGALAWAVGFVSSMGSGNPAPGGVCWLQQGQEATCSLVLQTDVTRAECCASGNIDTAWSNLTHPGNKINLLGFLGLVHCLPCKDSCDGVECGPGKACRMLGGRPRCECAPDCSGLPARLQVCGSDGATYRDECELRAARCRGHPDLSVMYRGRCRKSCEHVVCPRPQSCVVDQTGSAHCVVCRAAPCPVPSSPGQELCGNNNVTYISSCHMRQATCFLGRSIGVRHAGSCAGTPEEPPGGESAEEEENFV
For assay [9], the target named is Dickkopf-related protein 1 (Homo sapiens) (UniProt O94907). As to the kind of experiment: small molecules binding DKK1 protein – biochemical, small-molecule microarray, 635 nm fluorescence scan, primary screen (AID 1106).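 Further: score merges emission near 667 nm with signal to noise over three replicate slides.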 Particulars: higher = more signal.
Dickkopf-related protein 1 (Homo sapiens), sequence (O94907 whole entry, looked up): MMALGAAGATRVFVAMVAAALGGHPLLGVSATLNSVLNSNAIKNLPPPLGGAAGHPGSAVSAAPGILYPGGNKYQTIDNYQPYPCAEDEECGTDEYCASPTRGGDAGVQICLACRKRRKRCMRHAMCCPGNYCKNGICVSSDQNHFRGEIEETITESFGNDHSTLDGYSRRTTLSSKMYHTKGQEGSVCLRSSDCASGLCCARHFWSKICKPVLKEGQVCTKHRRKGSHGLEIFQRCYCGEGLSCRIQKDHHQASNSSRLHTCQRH
Assay [10] deals with Inhibin beta A chain (activin A). As to the kind of experiment: small molecules binding activin A – biochemical, small-molecule microarray, 635 nm fluorescence scan, primary screen (AID 1107).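 Further: mouse activin A protein probed at 4.33 µg/mL on printed slides; score merges bound-protein fluorescence near 667 nm with spot signal-to-noise.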 Conditions: INHBA, higher = more signal.
Assay [11] deals with Human papillomavirus type 1a protein E7 (residues 44-93). As to the kind of experiment: small molecules binding HPV E7 44-93 – biochemical, small-molecule microarray, residues 44-93, 635 nm fluorescence, primary screen (AID 1108).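 Further: E7 fragment applied at 1 µg/mL in TBST for 1 h at 4 C; score combines spot fluorescence with its signal to noise ratio.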 Conditions: fluorescence 635 nm, higher = more signal.
Assay [12] in a line: hepatitis C replication reporter changes, two-sided – Huh7 cells, luciferase reporter, HCV replication inhibitor project, primary screen (AID 1109).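 Further: huh7 hepatoma cells harbouring a luciferase neomycin HCV replicon reporter; luciferase luminescence as measure of HCV replicon replication; test concentration not given here.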 Particulars: Huh7 HCV replicon luciferase reporter, 48 h; higher = more signal.
For assay [13], the target named is Left-right determination factor 2 (Homo sapiens) (UniProt O00292). As to the kind of experiment: small molecules binding LEFTY2 protein – biochemical, small-molecule microarray, 635 nm fluorescence scan, primary screen (AID 1110). Particulars: higher = more signal.
Left-right determination factor 2 (Homo sapiens), sequence (O00292 whole entry, looked up): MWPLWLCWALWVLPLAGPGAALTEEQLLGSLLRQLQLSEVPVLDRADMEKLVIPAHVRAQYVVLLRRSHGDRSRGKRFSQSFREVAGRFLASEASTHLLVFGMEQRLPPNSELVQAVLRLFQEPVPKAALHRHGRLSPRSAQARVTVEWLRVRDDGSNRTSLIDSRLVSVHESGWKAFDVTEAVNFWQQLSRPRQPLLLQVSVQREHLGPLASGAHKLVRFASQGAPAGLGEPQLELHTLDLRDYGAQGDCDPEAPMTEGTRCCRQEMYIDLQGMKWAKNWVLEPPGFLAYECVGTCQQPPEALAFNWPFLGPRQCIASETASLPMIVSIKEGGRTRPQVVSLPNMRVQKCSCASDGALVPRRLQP
For assay [14], the target named is Calmodulin-1 (Homo sapiens) (UniProt P0DP23). As to the kind of experiment: small molecules binding calmodulin-1 with EGTA – biochemical, small-molecule microarray, Cy5-labelled CALM1, profiling panel (AID 1111).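 Further: labelled calmodulin applied in Tris saline Tween buffer holding calcium plus EGTA and DTT.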 Conditions: Cy5-CALM1 binding fluorescence, higher = more signal.
Assay [15] has the same target. As to the kind of experiment: small molecules binding Ca-loaded calmodulin-1 – biochemical, small-molecule microarray, Cy5-labelled CALM1, plus calcium, artefact control for SMM control-protein annotation, profiling panel (AID 1112).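 Further: score merges spot fluorescence with signal to noise from triplicate slides.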 Particulars: Cy5-CALM1 binding fluorescence, higher = more signal.
A short description of assay [16]: probe aWnt5a binding to arrayed compounds – biochemical, biotinylated probe, 635/667 nm fluorescence, primary screen (AID 1113).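 Further: score merges 667 nm fluorescence intensity with signal-to-noise per printed feature.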 Particulars: small-molecule microarray, higher = more signal.
A short description of assay [17]: probe aShh binding to arrayed compounds – biochemical, biotinylated probe, 635/667 nm fluorescence, primary screen (AID 1114).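 Further: probe is biotin-labelled aShh protein from a stem cell growth factor screen; measures binding of labelled protein to compounds printed on the slide; score merges feature fluorescence at 667 nm with signal-to-noise.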 Particulars: small-molecule microarray, higher = more signal.
Assay [18] in a line: probe aNog binding to arrayed compounds – biochemical, biotinylated probe, 635/667 nm fluorescence, primary screen (AID 1115).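 Further: probe is biotinylated aNog protein used at 0.15 µg/mL for 1 h at 4 C; z-score combines 667 nm fluorescence of each spot with its signal to noise.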 Particulars: small-molecule microarray, higher = more signal.
The target in assay [19] is Torsin-1A-interacting protein 1 (Homo sapiens) (UniProt Q5JTV8). As to the kind of experiment: compound microarray binding of lysate hLAP1 – cell lysate, small-molecule microarray, COS7 lysate, 635/667 nm fluorescence, primary screen (AID 1116). Conditions: 635 nm fluorescence, higher = more signal.
Torsin-1A-interacting protein 1 (Homo sapiens), sequence (Q5JTV8 whole entry, looked up): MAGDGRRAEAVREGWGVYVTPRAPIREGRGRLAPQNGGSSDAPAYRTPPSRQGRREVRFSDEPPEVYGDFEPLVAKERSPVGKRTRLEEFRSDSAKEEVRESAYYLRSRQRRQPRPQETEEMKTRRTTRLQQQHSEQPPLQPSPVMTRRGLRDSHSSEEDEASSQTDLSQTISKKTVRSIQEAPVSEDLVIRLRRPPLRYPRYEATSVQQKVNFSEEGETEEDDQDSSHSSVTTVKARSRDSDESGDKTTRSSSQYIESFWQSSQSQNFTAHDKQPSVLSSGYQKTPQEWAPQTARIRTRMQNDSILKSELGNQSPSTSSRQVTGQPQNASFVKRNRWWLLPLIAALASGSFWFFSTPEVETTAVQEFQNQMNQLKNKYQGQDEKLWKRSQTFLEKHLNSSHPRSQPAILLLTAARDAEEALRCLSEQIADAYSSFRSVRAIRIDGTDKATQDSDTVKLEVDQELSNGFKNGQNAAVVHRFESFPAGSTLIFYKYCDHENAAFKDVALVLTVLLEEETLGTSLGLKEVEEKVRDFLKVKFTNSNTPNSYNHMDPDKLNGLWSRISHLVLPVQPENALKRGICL
Assay [20] addresses Alpha-bungarotoxin (Bungarus multicinctus) (UniProt P60615). As to the kind of experiment: compounds binding labelled alpha-BTX control protein – biochemical, small-molecule microarray, Alexa647 label, 635/667 nm fluorescence, artefact control for SMM control protein annotation, profiling panel (AID 1117). Particulars: alpha-BTX-A647 binding fluorescence, higher = more signal.

Alpha-bungarotoxin (Bungarus multicinctus), sequence (P60615 whole entry, looked up): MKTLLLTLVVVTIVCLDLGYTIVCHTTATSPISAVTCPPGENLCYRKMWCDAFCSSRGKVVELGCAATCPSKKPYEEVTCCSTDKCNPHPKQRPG

On to `C=CCN1C(=O)[C@@]2(O[C@@H](CCO)[C@H]([Si](C)(C)c3ccc(OC)cc3)[C@H]2C)c2cc(N3C(=O)c4ccccc4Oc4ccccc43)ccc21`, for which the composite z-score in [1] is 1.07; in assay [2], -0.0987; in assay [3], 0.0272; in [5] it was 0.916; in [6] it was -0.229; in assay [7], -0.262. Moreover, the composite z-score was -0.0233 in [8]; 0.0911 in assay [9]; 0.0761 in assay [10]; -0.719 in assay [11]; 0.163 in assay [13]; 1.4 in [14]. In addition, the composite z-score was 0.927 in assay [15]; 0.0181 in assay [16]; -0.186 in assay [17]; 0.0061 in [18]; 0.669 in assay [19]; 0.328 in assay [20]. Also, the z-score in assay [4] is -3.3 (inactive); in [12], -5.16.

With `CN(C)C(=O)[C@@]1(Cc2ccccc2N=[N+]=[N-])COC(c2ccc(OCCCO)cc2)=N1`, the composite z-score worked out at 1.54 in [1]; 0.764 in [2]; 0.795 in [3]; 0.629 in assay [5]; 1.05 in [6]; 0.0428 in assay [7]. For the same compound, the composite z-score in assay [8] is 0.396; in [9], -0.239; in [10], 0.0217; in [11], 1; in assay [13] it was -0.475; in assay [14], 1.32. Further, the composite z-score in assay [15] is 0.202; in assay [16], 0.212; in [17], 0.661; in assay [18], -1.05; in [19], 1.04; in assay [20] it was 1.55. Besides, the z-score was -0.545 (inactive) in assay [4] and -1.69 in assay [12].

Take `CC(C)N1CC=CC23O[C@@H]4C=CCCOC(=O)C4[C@H]2C(=O)N(CCO)[C@@H]3C1=O` (stereo not given in full): the composite z-score in [1] was 0.154; in assay [2] it was -0.377; in assay [3], -0.0034; in assay [5], 0.107; in [6], -0.504; in [7] it was -0.458. For the same compound, the composite z-score was -0.762 in assay [8]; -0.155 in assay [9]; -0.101 in assay [10]; -0.478 in assay [11]; -0.289 in assay [13]; -0.343 in assay [14]. Also, the composite z-score is -0.348 in assay [15]; -0.224 in [16]; -0.282 in assay [17]; -0.0852 in assay [18]; -0.494 in assay [19]; -0.048 in assay [20]. For the same compound, the z-score in [4] is -1.22 (inactive); in assay [12], 0.516.

With `CN1C(=O)C2C=CC(C(O)Cc3ccccc3)N(N(c3ccccc3)c3ccccc3)C2C1=O` (stereo not given), the composite z-score is 0.86 in assay [1]; 0.46 in assay [2]; 0.733 in assay [3]; 0.812 in assay [5]; -0.227 in assay [6]; -0.567 in [7]. Besides, the composite z-score was -0.068 in assay [8]; -0.303 in assay [9]; 0.864 in assay [10]; 0.501 in [11]; -0.268 in assay [13]; -0.0282 in [14]. The composite z-score in assay [15] came to 0.372; in [16], 0.0438; in [17], 0.0469; in [18] it was 1.14; in assay [19], 0.368; in [20] it was 0.678. Also, the z-score in assay [4] is 0.653 (inactive); in [12], -0.251.

For `CCOC(=O)[C@H]1C/C=C/C[C@H](C(=O)OCC)C(=O)O[C@H]2[C@@H](OC)O[C@H](CO)[C@@H](OC(=O)Nc3ccc(OC)cc3)[C@@H]2OC1=O`, the composite z-score in assay [1] was found to be 0.692; in assay [2], 0.481; in assay [3], 0.564; in [5], 1; in assay [6] it was 1.03; in [7], 0.368. For the same compound, the composite z-score in [8] is 1.29; in [9], 0.46; in assay [10], 0.467; in assay [11] it was 0.89; in [13], 0.721; in assay [14], 0.433. In addition, the composite z-score in assay [15] was 0.118; in [16], 0.0395; in [17] it was -0.0146; in assay [18] it was 0.206; in assay [19] it was 0.753; in assay [20] it was 1.09. The z-score is 0.0675 (inactive) in assay [4] and -2.82 in [12].

Consider `COc1c(C)cc(-c2cc3c(c(Cc4ccccc4)n2)[Si](C(C)C)(C(C)C)OC3)cc1C`, for which the composite z-score in assay [1] was 0.214; in assay [2] it was -0.0724; in [3] it was -0.313; in assay [5], 0.0744; in [6], -0.0485; in [7] it was 0.181. Besides, the composite z-score in [8] was 0.235; in assay [9] it was 0.0324; in assay [10] it was 0.137; in [11] it was -0.0363; in assay [13] it was 0.265; in assay [14], 0.0153. Further, the composite z-score in [15] was 0.0467; in [16] it was -0.096; in assay [17] it was -0.123; in assay [18], -0.393; in assay [19], -0.0091; in [20], 0.229. Moreover, the z-score in [4] is -0.206 (inactive); in assay [12], -0.637.
